Source: PubChem BioAssay (NCATS)
Inconclusive results are not listed. Active and inactive are the calls of the source. The call rests on the fitted dose curve; in most records, active means well fitted curve in the direction sought with a large enough effect; inconclusive means small, poorly fitted or top-dose-only effect, or another doubt; inactive means no such curve, though single readings can be large; an effect the other way counts as inactive or inconclusive.

Key:
[1] = target: Glutathione peroxidase 1 (Homo sapiens) (UniProt P07203); test: Primary qHTS Assay for Inhibitors of Recombinant Selenoprotein Glutathione Peroxidase 1 (GPX1) (AID 1845191); further: nearly all actives have a fitted effect of over 65% in size; on activity, negative = inhibition: on the % scale 0 is the no-effect control and ±100 the full control effect
Chain of Glutathione peroxidase 1 (Homo sapiens) (P07203 whole entry, looked up): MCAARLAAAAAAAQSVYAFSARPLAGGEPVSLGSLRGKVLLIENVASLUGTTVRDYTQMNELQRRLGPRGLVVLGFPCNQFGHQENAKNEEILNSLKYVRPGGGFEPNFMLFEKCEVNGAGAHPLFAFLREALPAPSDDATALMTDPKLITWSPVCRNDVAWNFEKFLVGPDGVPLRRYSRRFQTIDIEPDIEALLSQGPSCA
Procedure, shortened: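 GR-coupled readout: NADPH consumption tracked by fluorescence, ex 340/em 450 nm, at t=0 and after 15 min at RT. Final mix 10 nM GPX1, 1 mM GSH, 0.5 mM CHP, 0.5 mM NADPH, 100 nM GR, 0.01% BSA, following 30 min enzyme–compound preincubation.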

[2] = target: Phospholipid hydroperoxide glutathione peroxidase GPX4 (Homo sapiens) (UniProt P36969); test: Primary qHTS Assay for Inhibitors of Recombinant Selenoprotein Glutathione Peroxidase 4 (GPX4) (AID 1845192); further: nearly all actives have a fitted effect of over 65% in size; on activity change, negative = inhibition: series mostly up to about 50 µM; on the % scale 0 is the no-effect control and ±100 the full control effect
Chain of Phospholipid hydroperoxide glutathione peroxidase GPX4 (Homo sapiens) (P36969 whole entry, looked up): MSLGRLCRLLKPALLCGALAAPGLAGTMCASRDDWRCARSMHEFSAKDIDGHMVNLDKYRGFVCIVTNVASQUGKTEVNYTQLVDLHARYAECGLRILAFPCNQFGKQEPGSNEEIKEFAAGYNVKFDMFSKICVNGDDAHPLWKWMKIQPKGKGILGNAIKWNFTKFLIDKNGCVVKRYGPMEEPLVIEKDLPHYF
Procedure, shortened: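 Steps: GPX4 plus compound, 30 min RT; add GR/GSH/NADPH master mix; start with cumene hydroperoxide; read 340/450 nm fluorescence at 0 and 15 min. Finals were 200 nM GPX4, 1 mM GSH, 0.5 mM CHP, 0.5 mM NADPH, 100 nM GR.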

[3] = target: Luciferin 4-monooxygenase (Photinus pyralis) (UniProt P08659); test: Primary firefly luciferase (FLuc) qHTS assay for identification of artifact compounds. (AID 1845220); further: nearly all actives have a fitted effect of over 60% in size;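 on activity change, negative = inhibition: series mostly up to about 54 µM; plate controls were DMSO vehicle for no effect and no enzyme for full effect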
Procedure, shortened: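 D-luciferin and ATP (10 uM each, final) in Tris acetate buffer pH 7.6 were incubated with compounds for 15 min at room temperature. The reaction was started with 10 nM Photinus pyralis luciferase and luminescence read after 5 min. Percent inhibition was fitted to a 4-parameter Hill equation.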

[4] = Primary fluorescence-based thiol-reactive (MSTI) qHTS assay for identification of artifact compounds. (AID 1845221); further: nearly all actives have a fitted effect of over 65% in size; further: potency means the concentration at half of the fitted maximal effect;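 on activity change, negative = thiol reactive: series mostly up to about 54 µM; thiol-reactive compounds lower the probe fluorescence signal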
Procedure, shortened: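 First, 4 uM MSTI in 2% DMSO/PBS pH 7.4 was dispensed; next, compounds were added; then plates sat 1 h at room temperature without light. Finally, emission at 598 nm was recorded.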

[5] = system: Nanoluciferase (engineered Oplophorus gracilirostris luciferase); test: Primary Nanoluciferase (NLuc) qHTS assay for identification of artifact compounds. (AID 1845222);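 further: series mostly up to about 54 µM; 0% = DMSO and -100% = no enzyme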
Procedure, shortened: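 Diluted conditioned medium from NLuc-expressing S16 cells treated with compounds for 15 min at room temperature, then Nano-Glo substrate added; luminescence read after 5 min. Percent inhibition versus no-enzyme and DMSO controls fitted to 4-parameter Hill equation.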

[6] = Primary redox qHTS assay for identification of artifact compounds. (AID 1845223);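 further: 0% = DMSO and 100% = reference compound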
Procedure, shortened: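 Redox-cycling detection via DTT (250 uM final) oxidation coupled to Amplex Red (25 uM)/HRP (250 mU/mL) in HBSS. 15 min preincubation plus 30 min after DTT, room temperature. Ex/Em 525/598 nm; 4-parameter Hill fit against DMSO and 10 uM DA3003.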

C[C@H](NC(c1cccc2[nH]c(=O)c(=O)[nH]c12)P(=O)(O)O)c1ccc(Br)cc1 (stereo not given in full)
inactive: Potency [1] | Potency [2] | Potency [3] | Potency [4] | Potency [5] | Potency [6]

Cc1cc(Nc2nc(NC(C)c3ncc(F)cn3)ncc2Cl)n[nH]1 (stereo not given)
inactive: Potency [1] | Potency [2] | Potency [3] | Potency [4] | Potency [5] | Potency [6]

CCCn1c(=O)c2[nH]c(-c3ccc(OCC(=O)O)cc3)nc2n(CCC)c1=O
inactive: Potency [1] | Potency [2] | Potency [3] | Potency [4] | Potency [5] | Potency [6]

Nc1nc2c(ncn2[C@@H]2O[C@@H]3COP(=O)(O)O[C@H]3[C@H]2O)c(=O)[nH]1
inactive: Potency [1] | Potency [2] | Potency [3] | Potency [4] | Potency [5] | Potency [6]

CC1(C)CC[C@]2(C(=O)O)[C@H](O)C[C@]3(C)C(=CCC4[C@@]5(C)CC[C@H](O[C@@H]6O[C@H](CO[C@@H]7OC[C@H](O)[C@H](O)[C@H]7O[C@@H]7OC[C@@H](O)[C@H](O)[C@H]7O)[C@@H](O)[C@H](O)[C@H]6O[C@@H]6O[C@H](CO)[C@@H](O)[C@H](O)[C@H]6O)C(C)(C)C5CC[C@]43C)[C@@H]2C1 (stereo not given in full)
inactive: Potency [1] | Potency [2] | activity change, negative = inhibition [3] 0.747% [at 11.6 µM] | activity change, negative = thiol reactive [4] 242% [at 11.5 µM] | activity, negative = inhibition [5] 3.21% [at 11.6 µM] | redox activity (% of DA3003) [6] 15.6% [at 11.5 µM]

O=C(Nc1nc2ccccc2n1CCc1ccccc1)c1ccccc1
inactive: Potency [1] | Potency [2] | Potency [3] | Potency [4] | Potency [5] | Potency [6]

CC1(C=O)CC[C@]2(C(=O)O[C@@H]3O[C@H](CO)[C@@H](O)[C@H](O)[C@H]3O)CC[C@]3(C)C(=CCC4[C@@]5(C)C[C@H](O)[C@H](O[C@@H]6OC[C@@H](O)[C@H](O)[C@H]6O)[C@@](C)(CO)C5CC[C@]43C)C2C1 (stereo not given in full)
inactive: Potency [1] | Potency [2] | outcome [3] inactive [at 11.6 µM] | activity change, negative = thiol reactive [4] 182% [at 11.5 µM] | activity, negative = inhibition [5] 2.01% [at 11.6 µM] | redox activity (% of DA3003) [6] 8.25% [at 11.5 µM]

COc1ccc(CCO[C@@H]2CCCC[C@H]2N2CC[C@@H](O)C2)cc1OC
inactive: Potency [1] | Potency [2] | Potency [3] | Potency [4] | Potency [5] | Potency [6]

C[C@@H]1O[C@@H](O[C@H]2[C@H](O[C@H]3[C@H](O[C@H]4CC[C@@]5(C)C(CC[C@]6(C)C5CC=C5[C@@H]7CC(C)(C)C[C@@H](O)[C@]7(C)CC[C@]56C)[C@@]4(C)CO)O[C@H](C(=O)O)[C@@H](O)[C@@H]3O)OC[C@H](O)[C@@H]2O)[C@H](O)[C@H](O)[C@H]1O (stereo not given in full)
inactive: Potency [1] | Potency [2] | outcome [3] inactive [at 11.6 µM] | activity change, negative = thiol reactive [4] 129% [at 11.5 µM] | activity, negative = inhibition [5] -0.768% [at 11.6 µM] | redox activity (% of DA3003) [6] 17.9% [at 11.5 µM]

O=C(NCc1ccc(F)cc1)C(=O)c1c[nH]c2ccccc12
inactive: Potency [1] | Potency [2] | Potency [3] | Potency [4] | Potency [5] | Potency [6]

C[C@@H]1O[C@@H](OC[C@H]2O[C@@H](Oc3cc(O)cc4c3C(=O)C(O)(Cc3ccc(O)cc3)O4)[C@H](O)[C@@H](O)[C@@H]2O)[C@H](O)[C@H](O)[C@H]1O (stereo not given in full)
inactive: Potency [1] | Potency [2] | Potency [3] | Potency [4] | Potency [5] | Potency [6]

CC1CCC2C(C(=O)O)=COC(O[C@@H]3O[C@H](CO)[C@@H](O)[C@H](O)[C@H]3O)C12 (stereo not given in full)
inactive: Potency [1] | Potency [2] | Potency [3] | Potency [5] | Potency [6]
active: Potency [4] 5.85 µM

C[C@H]1CC[C@@H]2N(C1)C[C@@H]1[C@H]([C@@H](O)[C@H](O)[C@]3(O)[C@H]1C[C@@]14OC5(O)[C@@H](C[C@@H](O)[C@@H]31)[C@]4(C)CC[C@@H]5O)[C@]2(C)O
inactive: Potency [1] | Potency [2] | Potency [3] | Potency [4] | Potency [5] | Potency [6]

C/C=C1\[C@H](O[C@@H]2O[C@H](CO)[C@@H](O)[C@H](O)[C@H]2O)OC=C(C(=O)OC)[C@H]1CC(=O)O
inactive: Potency [1] | Potency [2] | Potency [3] | Potency [4] | Potency [5] | Potency [6]

COc1ccc(F)cc1-c1cc(NC(=O)[C@@H]2CCCNC2)ncc1Cl
inactive: Potency [1] | Potency [2] | Potency [3] | Potency [4] | Potency [5] | Potency [6]

CC(C)NCC(C(=O)N1CCN(c2ncnc3c2C(C)CC3O)CC1)c1ccc(Cl)cc1 (stereo not given)
inactive: Potency [1] | Potency [2] | Potency [3] | Potency [4] | Potency [5] | Potency [6]

Cc1cc(N2CCN([C@@H]3CN[C@H](C(=O)N4CCSC4)C3)CC2)n(-c2ccccc2)n1
inactive: Potency [1] | Potency [2] | Potency [3] | Potency [4] | Potency [5] | Potency [6]

COC(=O)C1=CO[C@@H](O[C@@H]2O[C@H](CO[C@@H]3O[C@H](COC(=O)/C=C/c4cc(OC)c(O)c(OC)c4)[C@@H](O)[C@H](O)[C@H]3O)[C@@H](O)[C@H](O)[C@H]2O)[C@@H]2C(CO)=CC[C@H]12
inactive: Potency [1] | Potency [2] | Potency [3] | Potency [5] | Potency [6]
active: Potency [4] 7.93 µM

CCCN1CCC(c2cccc(S(C)(=O)=O)c2)CC1
inactive: Potency [1] | Potency [2] | Potency [3] | Potency [4] | Potency [5] | Potency [6]

CC1CCC2(C(=O)O)CCC3(C)C(=CCC4C5(C)CCC(O)C(C)(CO)C5CCC43C)C2C1(C)O (stereo not given)
inactive: Potency [1] | Potency [2] | Potency [3] | Potency [4] | Potency [5] | Potency [6]
